Bioassay records deposited in PubChem by National Center for Advancing Translational Sciences (NCATS).
Rows were chosen to be rich in hits. Some 17% of all compounds tested hit in one or more screens of this group.
TDP1 cell noCPT: qHTS for Inhibitors of human tyrosyl-DNA phosphodiesterase 1 (TDP1): qHTS in cells in absence of CPT; DT40 Tdp1-/- hTDP1 cells, no CPT, ATP luminescence, 48 h; Potency, µM (titrated, usually from 46.2 µM), usual class: inhibitors; 420,000 compounds, 15% hits; note: nearly all actives have a fitted effect of over 55% in size
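Chicken DT40 Tdp1-/- cells stably complemented with human TDP1 were seeded at 400 cells/well with DMSO in place of 20 nM camptothecin. After compound pinning, cells grew at least 48 hr at 37 °C; viability read by CellTiter-Glo luminescence.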
TDP1 cell CPT: DT40-hTDP1 cell growth loss with CPT; chicken DT40 Tdp1-/-;hTDP1 cells + 20 nM CPT, ATP luminescence, 48 h; Potency, µM (titrated, usually from 46.2 µM), hits mostly inhibitors; 420,000 compounds, 12% hits; AID 686979; note: nearly all actives have a fitted effect of over 55% in size
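Chicken DT40 Tdp1-/- cells stably complemented with human TDP1 were seeded at 400 cells/well in medium containing 20 nM camptothecin, exposed to pin-transferred compounds, and grown at 37 °C for at least 48 hr. Viability was read as ATP luminescence.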
HT1080 IDH1KD tx: HT-1080 IDH1 knockdown cell toxicity (counter line) | HT-1080 IDH1 knockdown viability, ATP luminescence, 48 h | Potency, µM (doses to about 46.1 µM), usual class: cytotoxic | 360,000 compounds, 2% hits | AID 686971
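Cytotoxicity counter-line: IDH1KD HT-1080, 48 h, CellTiter-Glo. Curves classed by r2, magnitude and activity.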
HepG2 tox: kills HepG2 cells in TGF-b inhibitor counter-screen. HepG2 CAGA-GFP viability, ATP luminescence, 18 h. Potency, µM (doses to about 46.1 µM), actives largely listed as cytotoxic. 410,000 compounds, 0.76% hits
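HepG2 CAGA-GFP cells (1000/well, DMEM with 1% FBS) received compound, then TGF-beta at 500 pg/mL final, and were incubated 18 hours at 37 degrees C. Viability was read by CellTiter-Glo luminescence. Media-only wells were set as complete cell-killing and DMSO as no toxicity.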
HT1080NT lethal: kills 2HG-producing HT-1080-NT fibrosarcoma cells; Potency, µM (doses to about 46.1 µM), hits mostly cytotoxic; HT-1080-NT fibrosarcoma viability, CellTiter-Glo ATP luminescence, 48 h; 360,000 compounds, 1.6% hits;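 note: NT is the 2HG producing partner of a matched IDH1 knockdown line; nearly all actives have a fitted effect of over 55% in size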
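Viability by CellTiter-Glo luminescence after 48 h compound exposure at 37C of HT-1080-NT cells (750/well, RPMI, 5% FBS). % activity scaled between DMSO wells and medium-only wells, then curve-fitted and categorized by curve class.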
TGFb SMAD3 inh: blocks TGF-b signaling | HepG2 CAGA-GFP TGF-b/SMAD3 reporter, GFP fluorescence, 18 h; TGF-beta stimulated, 500 pg/mL final | Potency, µM (titrated, usually from 46.1 µM), hits mostly inhibitors | 410,000 compounds, 1.2% hits | AID 588855; note: nearly all actives have a fitted effect of over 65% in size
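Smad-responsive CAGA-GFP expression was quantified in HEPG2 cells exposed to compounds and 500 pg/mL final TGF-beta for 18 h at 37 degrees C; unstimulated wells defined full inhibition.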
Numbers stand for hits; . = inactive; ? = inconclusive; / = not tested or not shown; ! = not active in a repeat; [ ] = dose if it differs, or a comment. Calls come from the whole dose curve; as a rule, active = well fitted curve in the direction sought with a large enough effect; inconclusive = small, poorly fitted or top-dose-only effect, or another doubt; inactive = no such curve, though single readings can be large; an effect the other way counts as inactive or inconclusive.

SMILES	TDP1 cell noCPT	TDP1 cell CPT	HT1080 IDH1KD tx	HepG2 tox	HT1080NT lethal	TGFb SMAD3 inh
CCOc1ccccc1C(=O)NC(C(=O)OCC(=O)Nc1nnc(-c2ccccc2)o1)C(C)C (stereo not drawn)	.	.	.	.	.	.
Cc1cc(C)c2c(=O)n(CC(=O)Nc3cccc(Cl)c3C)sc2n1	3.7µM	5.2µM	?	.	?	?
Cc1ccc2oc(-c3cc(NC(=O)c4ccc5c(c4)OCCO5)cc(C)c3O)nc2c1	/	/	/	.	/	.
CCc1ccc(C(=O)Nc2ccc(OC)c(S(=O)(=O)N3CCOCC3)c2)cc1	.	.	.	.	.	.
Cc1cc(Sc2nc(N)ncc2[N+](=O)[O-])ncn1	1.3µM	0.73µM	6.5µM	.	5.8µM	10µM
Cc1ccccc1NC(=O)COC(=O)c1c[nH]c(=O)[nH]c1=O	.	.	.	.	.	.
CCCCN(C)C(=O)c1ccc2c(c1)N(Cc1cccc(Cl)c1)C(=O)c1ccccc1S2=O (stereo not drawn)	14.6µM	8.2µM	/	.	/	.
OCC[C@@H]1C[C@H](O)[C@@H](O)[C@]2(Cc3ccccc3CO2)O1	.	.	.	.	.	.
Cc1ccc(Nc2nc(Nc3ccc(C)cc3)nc(SC3=NCCS3)n2)cc1	18µM	?	?	.	10µM	?
Cc1ccc2cc(CCNC(=O)c3ccc(S(=O)(=O)N4CCCCC4)cc3)c(=O)[nH]c2c1	23µM	?	.	.	.	.
CCOc1ccccc1N(CC(=O)Nc1cc(OC)ccc1OC)S(=O)(=O)c1ccccc1	?	?	.	.	.	.
O=C(O)COCCN1CCN(C(c2ccccc2)c2ccc(Cl)cc2)CC1 (stereo not drawn)	15µM!	?	.	.	.	.
COc1ccc(C(=O)Nc2ccc(N3CCN(C(=O)c4ccccc4C)CC3)cc2)cc1	8.2µM	8.2µM	.	.	.	.
CCOC(=O)c1c(C)oc2nc(C)nc(N3CCN(c4cccc(C(F)(F)F)c4)CC3)c12	5.17µM	9.2µM	/	.	/	.
CCn1ncc(CN2CCC(C(=O)Nc3cccc(-c4cccc(F)c4)c3)CC2)c1C	6.5µM	?	?	.	.	.
Cc1csc(=O)n1CCC(=O)N(C)Cc1c(F)cccc1Cl	16µM	?	.	.	.	.
CC1CCc2nc(/C(C#N)=C/c3ccncc3)sc2C1 (stereo not drawn)	?	18µM	.	.	.	.
O=C(Nc1ccc(C(=O)O)cc1)Nc1cccc2ccccc12	.	.	.	.	.	.
COc1ccc(CCNC(=O)COc2ccc(N(C)S(=O)(=O)c3ccc(Cl)cc3)cc2)cc1	?	23µM	.	.	.	.
CSc1ccc(CN2CCOc3ccc(CN4CCCCC4CO)cc3C2)cc1 (stereo not drawn)	?	.[9.04 µM]	/	/	/	/
COc1cc(=O)n2c(c1C(=O)NC(C)c1ccco1)CCN(Cc1cc3ccccc3o1)CC2 (stereo not drawn)	.	.[9.04 µM]	/	/	/	/
COc1ccc(C2N(C(=O)N(C)C)CCN2S(=O)(=O)c2ccc(OC)cc2)cc1 (stereo not drawn)	?	.	.	.	.	.
N#Cc1ccc(-c2cccnc2)nc1SCC(=O)Nc1sc2c(c1C#N)CCC2	.	.	.	.	.[9.24 µM]	.
CCN(CC)c1ccc(C(=C2C=CC(=[N+](CC)CC)C=C2)c2ccc(S(=O)(=O)O)cc2S(=O)(=O)[O-])cc1	?	23.1µM	?	.	23.1µM	.
Cc1ccc(/C=C/C(=O)Nc2ccc(S(=O)(=O)Nc3onc(C)c3C)cc2)cc1	.	.	.	.	.	.
SMILES	TDP1 cell noCPT	TDP1 cell CPT	HT1080 IDH1KD tx	HepG2 tox	HT1080NT lethal	TGFb SMAD3 inh
CCCCOc1ccc(-c2nnc(-c3ccncc3)o2)cc1	21µM	?	.	.	.	.
CS(=O)(=O)Nc1ccccc1-c1cccc2nccn12	.	.	.	.	.	.
CCOC(=O)N1CCN(CC(O)COc2ccc3c(c2)CCC3)CC1 (stereo not drawn)	.	.	.	.	.	.
CCOc1cc(C=O)cc(N=Nc2cccc([N+](=O)[O-])c2)c1O	.	.	.	.	.	.
COc1ccc(NS(=O)(=O)c2cc(NC(=O)Cc3c(F)cccc3Cl)ccc2OC)cc1	?	?	.	.	.	.
CCOC(=O)c1c(C)oc2nc(C)nc(N3CCN(c4ccccc4)CC3)c12	14.6µM	9.2µM	/	.	/	?
CCOc1ccccc1NC(=O)c1cccc2c1C(=O)N(C1CCCCC1)C2	13µM	?	.	.	.	.
Cc1cccc(C)c1OCC(O)CN1CCc2ccccc2C1 (stereo not drawn)	6.5µM	4.6µM	?	.	?	.
Cc1ccc(N(C(=O)C2CCC(=O)N2)C2(C(=O)NC3CCCCC3)CCCCC2)cc1 (stereo not drawn)	.	.	.	.	.	.
COc1ccccc1/C=C(\C#N)C(=O)c1cccn1C	.	.	.	.	.	.
CCC1Sc2ccccc2N(CC(=O)NCc2ccc(C)cc2)C1=O (stereo not drawn)	23µM	?	/	.	/	.
CCn1nnnc1SCC(=O)N(C)C1CCS(=O)(=O)C1 (stereo not drawn)	.	.	.	.	.	.
O=C(Nc1cc(S(=O)(=O)N2CCOCC2)ccc1N1CCOCC1)c1ccc([N+](=O)[O-])s1	7.3µM	12µM	.	.	.[9.24 µM]	?
CC(=O)ON(C(C)=O)S(=O)(=O)c1ccc(Cl)cc1	.	.	/	/	/	/
CCOc1ccc(CCNC(=O)COn2nnc3ccc(S(=O)(=O)N4CCOCC4)cc32)cc1OCC	.	.	.	.	.	.
Cc1cccc2cc(/C=C3\N=C(c4ccccc4)OC3=O)c(N3CCOCC3)nc12	23µM	?	.	.	.	?
Cc1cccc(OCCN2C(=O)C(=O)c3cc(C)ccc32)c1	0.46µM	0.37µM	?	.	2.9µM	?
C=CCOc1ccccc1CNCCNC(=O)c1nonc1N	.	.	.	.	.	.
Cn1cc(-c2ccccc2C(=O)O)c(=O)c2cc(Cl)ccc21	.	.	.	.	.	.
